Assay outcomes as filed in PubChem BioAssay.
Most compounds without a hit are left out; they make up all but 8.7% or so of the library.
G9a inh – qHTS Assay for Inhibitors of Histone Lysine Methyltransferase G9a | hit rate 8.8% among 350,000 | Potency, µM (highest dose often 102 µM), for the others: top-dose activity, negative = inhibition, actives largely listed as inhibitors | AID 504332, 2011 | Histone-lysine N-methyltransferase EHMT2 (Homo sapiens), Q96KQ7 | G9a H3K9 monomethylation, AlphaScreen, 2 h; further: on the % scale 0 is the no-effect control and ±100 the full control effect; nearly all actives have a fitted effect of over 75% in size
Target sequence (Q96KQ7 913-1193 limits assumed): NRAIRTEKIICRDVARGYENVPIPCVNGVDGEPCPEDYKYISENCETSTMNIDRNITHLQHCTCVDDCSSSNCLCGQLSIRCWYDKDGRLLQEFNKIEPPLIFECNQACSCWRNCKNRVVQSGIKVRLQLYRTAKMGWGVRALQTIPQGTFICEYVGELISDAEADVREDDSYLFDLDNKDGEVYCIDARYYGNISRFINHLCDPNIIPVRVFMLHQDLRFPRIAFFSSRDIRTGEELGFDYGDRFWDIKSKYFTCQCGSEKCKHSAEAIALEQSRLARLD
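Step 1: enzyme (final 20 nM) with compound, 15 min RT. Step 2: substrate peptide 500 nM and SAM 20 uM, 2 h RT. Step 3: anti-H3K9me1 antibody and AlphaScreen beads, 10 min, then plate read.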
Sfp PPTase inh – qHTS Assay for Inhibitors of Bacillus subtilis Sfp phosphopantetheinyl transferase (PPTase); Potency, µM, without a hit: largest response in the series, negative = inhibition, most hits filed as inhibitors; Biochemical Sfp PPTase activity, qHTS; hit rate 3.5% among 310,000; 4'-phosphopantetheinyl transferase ffp (Bacillus subtilis), Q9F4F7;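 further: the enzyme is Sfp with the accession as filed and its product quenches rhodamine fluorescence; 0% = enzyme reaction without inhibitor and -100% = no enzyme wells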
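Fluorescence-quenching assay with 15 nM Sfp, 5 uM rhodamine-CoA and 12.5 uM BHQ-2-labelled ybbR peptide in pH 7.6 Hepes/MgCl2 buffer. Enzyme was pre-incubated with compound for 15 min at room temperature. Rate was taken from the 30-min fluorescence change (525/598 nm).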
ALOX12 inh – Primary qHTS assay for inhibitors of human arachidonate 12S-lipoxygenase (ALOX12): Round 2. Polyunsaturated fatty acid lipoxygenase ALOX12 (Homo sapiens), P18054. purified 12hLO, xylenol orange hydroperoxide absorbance. Potency, µM (series often up to 108 µM), for inactives: top-dose activity change, negative = inhibition, actives largely listed as inhibitors. hit rate 1.1% among 580,000. AID 1671190, 2021; further: on the % scale 0 is the no-effect control and ±100 the full control effect
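Hydroperoxide product was detected by ferrous iron/xylenol orange as the 573 to 405 nm absorbance ratio. Arachidonic acid at 40 uM (final) was turned over for 30 min at room temperature by 150 nM human 12hLO, pH 7.0 Hepes buffer, after 15 min compound preincubation.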
HP1b binding inh – HTS for Inhibitors of HP1-beta Chromodomain Interactions with Methylated Histone Tails. AlphaScreen HP1-beta / biotin-H3K9me3 peptide binding. Potency, µM (top dose mostly 114 µM), inactives show at the highest dose activity change, negative = inhibition, hits mostly inhibitors. hit rate 0.56% among 390,000; further: nearly all actives have a fitted effect of over 70% in size
Target sequence (P83916 whole entry, looked up): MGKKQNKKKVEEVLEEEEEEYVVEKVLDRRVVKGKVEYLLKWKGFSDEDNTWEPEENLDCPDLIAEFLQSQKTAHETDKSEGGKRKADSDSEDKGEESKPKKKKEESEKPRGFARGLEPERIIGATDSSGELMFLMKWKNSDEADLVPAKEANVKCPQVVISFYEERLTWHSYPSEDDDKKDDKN
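AlphaScreen: HP1-beta (50 nM) preformed 30 min with biotin-H3(1-18)K9me3 peptide (50 nM) in PBS pH 7.4, 0.01% Tween-20. Compound added for 30 min at RT, then streptavidin donor/nickel chelate acceptor beads (10 ug/mL) for 30 min.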
JMJD2A Tudor inh – qHTS Assay for Inhibitors of JMJD2A-Tudor Domain; Lysine-specific demethylase 4A (Homo sapiens), O75164; AlphaScreen JMJD2A-Tudor / H3K4me3 peptide binding; Potency, µM (highest dose often 114 µM), for the others: top-dose activity change, negative = inhibition, most hits filed as inhibitors; hit rate 4.4% among 390,000; AID 504339, 2011; further: on the % scale 0 is the no-effect control and ±100 the full control effect; nearly all actives have a fitted effect of over 50% in size
BAZ2B inh – qHTS Assay for Inhibitors of BAZ2B. Bromodomain adjacent to zinc finger domain protein 2B (Homo sapiens), Q9UIF8. AlphaScreen BAZ2B-H3K14Ac peptide displacement. Potency, µM (top dose mostly 114 µM), for inactives: top-dose activity change, negative = inhibition, usual class: inhibitors. hit rate 4.4% among 360,000. AID 504333, 2011; further: on the % scale 0 is the no-effect control and ±100 the full control effect; nearly all actives have a fitted effect of over 60% in size
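BAZ2B 50 nM plus b-H3(5-23)K14Ac 50 nM, PBS pH 7.4/0.01% Tween-20, 30 min RT; compound added (max 110 uM), 30 min RT; streptavidin donor/Ni-chelate acceptor beads 10 ug/mL final, 20 min dark; AlphaScreen read.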
* marks the source's active call; other numbers are inactive results; ? = inconclusive; . = no result shown; ! = not confirmed by another sample; [ ] = remark or other dose. The call rests on the fitted dose curve; in most records, active means well fitted curve in the direction sought with a large enough effect; inconclusive means small, poorly fitted or top-dose-only effect, or another doubt; inactive means no such curve, though single readings can be large; an effect the other way counts as inactive or inconclusive. Potency means the concentration at half of the fitted maximal effect.

SMILES | G9a inh | Sfp PPTase inh | ALOX12 inh | HP1b binding inh | JMJD2A Tudor inh | BAZ2B inh
Cc1ccc(NC(=O)CN2C(=O)S/C(=C\c3cc(Cl)c(OCC(=O)O)c(Cl)c3)C2=O)cc1 | 40µM* | 50µM* | 0% | 20µM* | 45µM* | 40µM*
O=C(NC1CCCC1)c1csc(N2CCN(c3ccccc3F)CC2)n1 | . | . | 28% | . | . | .
CN1CCN(NC(=S)NCCc2ccccc2)CC1 | . | . | 10% | . | . | .
CCOc1cccc(CN2CCC(C)(c3noc(C4CCOCC4)n3)CC2)c1 | . | . | 41% | . | . | .
CCn1nc(NC(=O)Cc2ccc(OC)cc2)c2cc3cccc(C)c3nc21 | 6% | 11% | 0% | 4% | -2% | 3%
Cn1c(=O)c2c(nc(CN3CCN(c4ccccc4)CC3)n2CCN2CCOCC2)n(C)c1=O | 50µM* | -3% | -14% | 22% | -13% | -1%
Cn1c(COc2cccc3cccnc23)nnc1SCC(=O)O | . | 13% | 7.9µM*! | ? | -30% | -2%
CCC(CC)NC(=O)COC(=O)c1ccc2ccccc2n1 | . | . | 6.3µM* | . | . | .
CC(=O)c1c(O)c2cccc3c2n(c1=O)CCC3 | 14% | -6% | ? | 56% | -10% | -4%
O=[N+]([O-])c1ccc2c(c1N1CCCCC1)=NC1(CCCCC1)[N+]=2[O-] | 50µM* | 25µM* | 0% | 40µM* | ? | 35µM*
O=C(O)CCc1ccc(-c2ccccc2)n1NC(=O)c1ccc(Cl)cc1 | . | . | 2% | . | . | .
CCN(CC)Cc1ccccc1CNC(=O)C12CC3CC(CC(NC(C)=O)(C3)C1)C2 | . | . | 3% | . | . | .
CN(C)c1ccc(C(CN)c2c[nH]c3ccccc23)cc1 (stereo unspecified) | 32µM* | 50µM* | ? | ? | 35µM* | 11µM*
Cc1ccc(C(=O)c2coc3ccc(O)c(Cl)c23)cc1 | -12%[12.7 µM] | -3% | ? | -3% | -26% | 1%
CC(C)(C)N(C(=O)Cn1nnc(-c2ccc(F)cc2)n1)C(C(=O)NC1CCCC1)c1ccncc1 (stereo unspecified) | 7.1µM* | 6% | -14% | 19% | -28% | 4%
CC1CCN(S(=O)(=O)c2ccc3ccccc3c2)CC1 | ? | 4% | 15% | 151% | 39% | 23%
CCOc1ccc(NC(=O)Cc2cc(Cl)c3c(c2)OCCCO3)cc1S(=O)(=O)N1CCCC1 | . | . | -1% | . | . | .
CN(C)c1ccc(C(=O)Nc2nnc(C3=COCCO3)o2)cc1 | -3% | 6% | 11% | 29% | 79µM* | .
Cc1ccc(-n2c(-c3cnccn3)n[nH]c2=S)c(Br)c1 | 18µM* | -5% | ? | 44% | 16µM* | -30%
O=C(NC1CCCCCC1)C(=O)NC1CC1 | . | 4% | 7% | 46% | -2% | ?
O=C(NNC(=O)c1cc2ccccc2o1)c1ccc(F)cc1 | -8%[0.501 µM] | . | -13% | 25% | -6% | -4%
COC[C@@H]1CN(CCCc2ccccc2)C[C@H]1C(N)=O | . | . | 21% | . | . | .
COC(=O)c1c[nH]n2c(=O)cc(CCl)nc12 | 19%[59 µM] | 0% | 19% | 24% | 79µM* | ?
O=C1CCN(S(=O)(=O)c2ccccc2)CCCN(C(=O)c2ccc3ccccc3n2)CCN1 | . | . | 29% | . | . | .
O=C(O)/C=C/C(=O)Nc1ccc(Cl)cc1C(=O)c1ccccc1 | 32µM* | 79µM* | 0% | 49% | 1% | -9%
SMILES | G9a inh | Sfp PPTase inh | ALOX12 inh | HP1b binding inh | JMJD2A Tudor inh | BAZ2B inh
Cc1ccc(C)c(-n2c(C)cc(/C=N/NC(=O)c3c(C)nc4cc(C)ccn34)c2C)c1 | ? | -15% | -15% | -12% | 40µM* | -9%
Cc1ccc(-c2cn3c(n2)N(C(=O)Cn2ccnc2C)CCC3)cc1 | . | . | 56% | . | . | .
O=C(O)c1cc(N/N=C/c2c(O)ccc3ccccc23)ccc1Cl | 20µM* | -23% | ? | ? | ? | 40µM*
O=C(c1ccc(C(F)(F)F)cc1)N1CCC(=O)N(C(COCc2ccc(C(F)(F)F)cc2)Cc2ccccc2)CC1 (stereo unspecified) | 45µM* | 5% | -28% | 44% | -5% | ?
O=C(O)Cc1sc(-c2ccccc2)nc1-c1ccc(Cl)cc1 | . | . | -11% | . | . | .
COc1ccccc1NC(=O)CCC(=O)Nc1ccccc1OC | 6%[59 µM] | 3% | -10% | 15% | -3% | 8%
CC[C@H](C)[C@@H]1NC(=O)c2cc([N+](=O)[O-])cc(F)c2NCCCC[C@@H](C(N)=O)NC(=O)[C@H](CCCCN)NC1=O | ? | 0% | -7% | 4% | -31% | -7%
Nc1[nH]c(=O)nc(Nc2ccccc2)c1N=O | . | . | 497% | 34% | 35µM* | .
Clc1ccc(OCCCNCc2ccccc2)c(Br)c1 | 13µM* | ? | ? | -22% | 10µM* | ?
O=C(CNCCc1ccccc1)Nc1ccc(C(=O)N2CCCCC2)cc1 | 11µM* | -17% | ? | ? | 22µM* | 40µM*
Cn1c(=O)c([N+](=O)[O-])c(NCc2ccccc2)c2ccccc21 | 50µM* | 1% | ? | 40% | -6% | -1%
CC(=O)Nc1ccc2sn(-c3ccccc3)c(=O)c2c1 | . | . | 1.1µM* | . | . | .
Cc1ccc(CN2CCCC3(CNc4ccccc4[S+](=O)([O-])N3)C2)cc1 (stereo unspecified) | . | . | 7% | . | . | .
Cc1ccc(C(=O)N2CCCC(c3nn[nH]n3)C2)cn1 (stereo unspecified) | . | . | 2% | . | . | .
O=[N+]([O-])c1cc(Br)c(O)c(C=Nc2ccc(N3CCOCC3)cc2)c1 | 35µM* | -9% | ? | 7% | -24% | 35µM*
O=C(NCc1ccc(S(=O)(=O)NC2CCCCC2)s1)c1ccccc1 | ? | 4% | -1% | 37% | 1% | -10%
O=S(=O)(NCCn1cc(-c2cncnc2)nn1)c1ccc(Cl)cc1 | . | . | 2% | . | . | .
NC(=O)C[C@@H]1NC(=O)[C@H](CCC(=O)O)NC(=O)c2cc([N+](=O)[O-])cc(I)c2OCC[C@@H](C(N)=O)NC1=O | 28µM* | -12% | . | 6% | -26% | -35%
Cn1c(=O)c2c(ncn2CC(COCc2cccc(F)c2)OCc2cccc(F)c2)n(C)c1=O (stereo unspecified) | . | . | 24% | . | . | .
